Screens deposited in PubChem BioAssay by National Center for Advancing Translational Sciences (NCATS).
D2 ag-1: human D2 receptor agonism in beta-arrestin assay; P14416; DiscoveRx PathHunter D2 beta-arrestin, luminescence, 90 min; 100% = 57 uM dopamine signal; activation, % (no concentration beside the values); actives 0.084% (n = 360,000); AID 624465; in the data active = activation above about 40%; inconclusive = between about 15% and that limit
Target sequence (P14416 whole entry, looked up): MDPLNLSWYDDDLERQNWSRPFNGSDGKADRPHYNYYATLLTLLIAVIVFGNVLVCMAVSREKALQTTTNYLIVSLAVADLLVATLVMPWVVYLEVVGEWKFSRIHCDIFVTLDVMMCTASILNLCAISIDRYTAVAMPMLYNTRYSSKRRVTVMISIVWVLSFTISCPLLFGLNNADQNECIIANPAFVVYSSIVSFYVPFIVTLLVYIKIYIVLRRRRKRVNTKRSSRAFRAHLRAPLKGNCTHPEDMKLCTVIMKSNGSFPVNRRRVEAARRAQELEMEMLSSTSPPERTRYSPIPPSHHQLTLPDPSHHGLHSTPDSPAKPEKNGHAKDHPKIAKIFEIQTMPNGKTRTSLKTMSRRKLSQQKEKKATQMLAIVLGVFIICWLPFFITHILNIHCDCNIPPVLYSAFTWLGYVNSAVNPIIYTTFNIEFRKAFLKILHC
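DiscoveRx PathHunter D2 beta-arrestin cells (2,100/well) attached overnight, then compound-stimulated 90 min at 37 C in HBSS/10 mM HEPES/0.1% Tween-20 buffer; beta-galactosidase complementation read by luminescence after 1 h at ambient temperature. Dopamine 57 uM final (EC100) as control.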
D2 antag: antagonizes the human D2 dopamine receptor. AID 485344. inhibition, % at 10 µM. actives 2% (n = 340,000). P14416. HEK293 TREx D2 cells, calcium flux, dopamine EC80; in the data active = inhibition above about 30%; inactive = below that, where a call was filed; note: 0% is about no effect
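Compounds are added to dye-loaded, induced HEK293 T-REx cells coupled to calcium release via D2; after a 3 min kinetic read an EC80 dopamine stimulus is given and fluorescence is recorded for 3 more min.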
D2 ag-2: agonists of human D2 dopamine receptor; actives 0.53% (n = 340,000); HEK293 T-REx D2 cells, calcium flux agonist mode; P14416; activation, % at 2 µM;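 active = activation over 3 SD above normal in the single-dose calcium agonist read, cut at about 30% in these data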; note: 0% is about no effect
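In this primary screen, compounds producing a positive calcium signal within 180 s of addition to tetracycline-induced, force-coupled HEK293 Trex D2 cells are flagged; cells are dye-loaded with a no-wash calcium kit beforehand.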
D2 PAM-1: positively modulates the human D2 dopamine receptor allosterically | P14416 | HEK293 T-REx D2, calcium flux, EC20 dopamine potentiation | potentiation, % at 10 µM | actives 0.34% (n = 340,000);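 active = potentiation over 3 SD above the plate norm, cut at about 30% in these data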; note: 0% is about no effect
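Calcium flux readout, no-wash dye, 1 read/s. Inducible HEK293 Trex D2 line, overnight 30 C. Compound alone 180 s (agonist flags), then EC20 dopamine, another 180 s to score potentiation.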
D2 PAM-2: potentiates the human D2 dopamine receptor allosterically; actives 0.23% (n = 360,000); potentiation, % (test concentration not listed); DiscoveRx D2 beta-arrestin cells, luminescence, 90 min; 100% = 57 uM dopamine signal; P14416; in the data active = potentiation above about 50%; inconclusive = mostly about 30% to 49%
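PathHunter D2 cells, attached overnight at 37 deg C, received compound in DMSO plus dopamine at EC20 (50 nM final) for 90 min at 37 deg C. Beta-arrestin recruitment was read as luminescence after 1 h with detection reagent at ambient temperature.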
* hit, by the source's call; ? = inconclusive; . = no result shown; ! = not active in a repeat. The list is not random: actives were taken first. Their share in the collection is about 2.4%.

SMILES | D2 ag-1 | D2 antag | D2 ag-2 | D2 PAM-1 | D2 PAM-2
Cc1ccc(CCNC(=O)c2ccc(NC(=O)N3CCSc4ccccc43)cc2)cc1 | . | . | 0 | 6 | .
O=C(Nc1ccc(Cl)c(C(F)(F)F)c1)NC1CC2CCCC(C1)N2Cc1ccccc1 (stereo not given) | -3 | 48* | 1 | . | -9
O=C(Nc1ccc2nc3n(c(=O)c2c1)CCCCC3)c1ccccc1[N+](=O)[O-] | -1 | 30* | -3 | -5 | -8
CCc1ccc(-c2nc(SCC(=O)NCC3CCCO3)c(-c3ccc(C)cc3)[nH]2)cc1 (stereo not given) | . | . | -1 | -22 | .
CC(=O)N1CCN(C(=S)c2ccc([N+](=O)[O-])cc2)CC1 | -5 | 48* | 0 | -16 | 1
COc1ccccc1N1CCCSC1=Nc1ccccc1 | -3 | . | . | . | -5
CC1CCCC(C)N1C(=O)CN1C(=O)C(C)(C)Oc2ccc(C(=O)NC3CCCC3)cc21 (stereo not given) | -2 | 33* | -1 | -7 | -5
Nc1c(-c2ccccc2)cnn1-c1cccc(Cl)c1 | 6 | -5 | 1 | 6 | -2
O=S(=O)(CCn1cccc1)CCn1cccc1 | -3 | -14 | 0 | 30* | -21
CCCc1cc(=O)[nH]c(SCC(=O)NC2CCCCCCC2)n1 | -1 | . | . | . | -5
CC(NC(=O)c1ccc(F)cc1)c1nc2ccccc2[nH]1 (stereo not given) | . | . | -1 | -15 | .
Cc1cc(NC(=O)c2cccc(Oc3ccccc3)c2)n[nH]1 | -2 | -12 | 4 | 74* | -5
Clc1cccc(-c2nn3c(Cn4cnc5ccccc54)nnc3s2)c1 | -3 | 34* | 3 | 13 | -5
COc1ccc(CNc2nc(NCc3ccc(OC)cc3)n(C(=O)c3ccccc3[N+](=O)[O-])n2)cc1 | -3 | 31* | 1 | 10 | -1
COc1cccc(CNc2nccn(-c3cc(C)cc(C)c3)c2=O)c1 | . | . | 0 | 7 | .
CCC(C)NS(=O)(=O)c1ccc(OCC(=O)NCC2CCCO2)cc1 (stereo not given) | 0 | -2 | -2 | 34* | -2
Cc1ccn2c(=O)cc(COc3ccc(NC(=O)C(C)(C)C)cc3)nc2c1 | . | . | 1 | 6 | .
O=C(Nc1c[nH]c(=O)[nH]c1=O)c1ccccc1Br | -1 | 7 | 0 | 6 | -3
COCCn1c(SCC(=O)Nc2sc(C)c(C)c2C#N)nnc1-c1ccc(OC)cc1 | 1 | 4 | -2 | -23 | -4
COc1ccc(N2CCN(C(CNC(=O)c3c(F)cccc3F)c3ccc4c(c3)OCO4)CC2)cc1 (stereo not given) | . | . | . | -19 | .
CC(=O)c1ccc2noc(-c3ccc(F)cc3)c2c1 | 6 | 34* | 1 | 3 | 59*
Cn1nc(C(=O)NNC(=O)COc2ccccc2)c2ccccc2c1=O | -1 | 8 | 0 | -13 | -16
COc1cc(CN2CCCCCC2)cc(OC)c1 | -2 | -7 | 0 | -8 | -13
COc1ccc(S(=O)(=O)N2CCN(C3CCCCCCC3)CC2)cc1 | -1 | 34*! | -2 | -6 | -1
Cc1ccsc1C1NC(=O)c2ccccc2N1 (stereo not given) | 1 | -9 | 1 | 33* | -15
SMILES | D2 ag-1 | D2 antag | D2 ag-2 | D2 PAM-1 | D2 PAM-2
COC(=O)c1c(NC(=O)CCCOc2cccc(C)c2)sc2c1C(C(=O)OC)CC2 (stereo not given) | . | . | -1 | 10 | .
COc1ccccc1C(=O)N1CCN(Cc2cc(=O)oc3cc(C)ccc23)CC1 | . | . | 0 | 1 | .
CCC(C(=O)Nc1ccc(C(=O)OC)cc1)n1nc(-c2ccc(C)c(C)c2)ccc1=O (stereo not given) | . | . | -2 | -6 | .
COc1cc(C)c(Cl)c(C)c1S(=O)(=O)NCc1cccnc1 | 1 | -22 | 1 | 32* | -7
Cc1cc(C)n(-c2nc3cc(Cl)ccc3nc2Nc2ccc(CC(=O)O)cc2)n1 | . | . | 0 | -3 | .
CCOC(=O)c1cc(-c2ccc(C)cc2)n(CC(=O)NC2CCCCCC2)c1C | . | . | 0 | 3 | .
CC(=O)c1cccc(NC(=O)c2ccc(-c3ccccc3[N+](=O)[O-])o2)c1 | 0 | 33* | 0 | -16 | -21
CC1(C)CC(=O)c2sc(NC(=O)C(C)(C)C)nc2C1 | -1 | -9 | 0 | 21 | 0
O=C(Cn1nc(C(F)(F)F)c2c1CCCC2)Nc1ccc2c(c1)OCO2 | -4 | -6 | 1 | 32* | -12
CCOc1cc2[nH]c(=O)n(CCCCC(=O)N3CCN(c4cccc(Cl)c4)CC3)c(=O)c2cc1OCC | . | . | . | -10 | .
Cc1ccc2c(c1)CC(C)N2S(=O)(=O)c1nnc(NC(=O)c2ccccc2F)s1 (stereo not given) | . | . | 0 | 1 | .
CCCn1c(SCC(=O)NCc2ccco2)nnc1C(C)C | -2 | 47* | 0 | -7 | 1
Cc1cc(NC(=S)NC(=O)c2ccccc2)ccc1-c1cc2ccccc2oc1=O | 1 | 63* | -1 | -9 | -1
Nc1cc2c(cc1[N+](=O)[O-])OCCO2 | -3 | 47* | 0 | -8 | -26
O=C(Cn1c(=O)n(Cc2ccc(C(=O)NCc3ccccc3Cl)cc2)c(=O)c2ccccc21)Nc1ccc(F)cc1 | . | . | . | 4 | .
COc1ccc(-c2cc(C(F)(F)F)n3ncc(C(=O)N4CCc5ccccc5C4)c3n2)cc1 | -1 | -8 | 1 | 2 | -5
COc1ccc(O)c(CNn2c(-c3ccc(Br)cc3)nc3ccccc3c2=O)c1 | -3 | 50* | -2 | 3 | 8
C=CCN(CC=C)CC(O)CN(c1cc([N+](=O)[O-])ccc1OC)S(=O)(=O)c1ccccc1 (stereo not given) | 0 | 66* | 1 | -25 | -18
Cn1c(CNC(=O)CSc2n[nH]c(-c3ccccc3Cl)n2)nc2ccccc21 | . | . | . | 5 | .
Cc1ccc(NC(=O)C2CCN(S(=O)(=O)c3ccc4[nH]c5c(c4c3)CCCCC5)CC2)cc1 | . | . | 0 | 2 | .
CCC(=O)N1CCc2cc(OC)c(OC)cc2C1COc1ccccc1OC (stereo not given) | -2 | 7 | 0 | 38*! | -3
Cc1cc(C)cc(NC(=S)NC2CC3CCC(C2)N3Cc2ccco2)c1 (stereo not given) | -9 | 46* | 0 | -15 | -23
CCOC(=O)C1=C(CN2CCN(c3ccc(C)cc3C)CC2)NC(=O)NC1c1ccc(OC)cc1 (stereo not given) | . | . | . | -7 | .
C/C(O)=C(/C=Nc1ccccc1)C(=O)Nc1ccccc1 | -3 | 33* | 1 | 11 | -1
N#Cc1c(-c2ccco2)cc(-c2cccnc2)nc1N | -1 | -1 | 0 | 18 | 5
CCOc1ccccc1OCCN1CCC(Cc2ccccc2)CC1 | 0 | 64* | -2 | -18 | -19
Cc1ccc(NC(=O)c2cc([N+](=O)[O-])ccc2NCc2cccnc2)cc1 | -4 | 33* | -1 | -3 | -9
O=C(CSc1nc2c(cnn2-c2cccc(Cl)c2)c(=O)[nH]1)NCC1CCCO1 (stereo not given) | 8 | 39* | 0 | 4 | 1
CC(C)NC(=O)c1ccc(NC(=O)CC2SC(N3CCCC3)=NC2=O)cc1 (stereo not given) | 4 | -5 | 1 | -3 | 0
